Laboratory results: PubChem BioAssay AID1508625 (Wald Lab, School of Medicine, Case Western Reserve …, 2021)

Assay: enhancers of NK cell killing of ovarian tumor cells, primary screen, imaging, OVCAR3, primary NK cells, calcein-AM imaging (AID 1508625);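 also: compound given to NK cells 16 h before adding targets at 1.5 to 1 ratio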
Details: OVCAR3 lysis by primary NK cells, at 5 µM; z-score: measured here: robust Z-score, single-point normalisation

Structure (SMILES) | corrected activity, negative = more killing [%] | z-score
Cc1ccc(C)c(N=Cc2c(C)[nH]c3ccccc23)c1 | -2.79 | -1.18
COc1c(Cl)cc(Cl)cc1C(=O)n1nc(C)cc1C | -2.7 | -1.06
O=C(CCCn1c(=S)[nH]c2cc3c(cc2c1=O)OCO3)NCCCN1CCOCC1 | -7.74 | -2.05
COc1ccc(OC)c(NC(=O)c2cc3cccc(OC)c3oc2=O)c1 | -3.03 | -1.31
CC1C(=O)NN=C1C(=O)NN=Cc1cccnc1 (configuration not stated) | -3.57 | -1.56
O=C(Nc1nc(-c2ccc([N+](=O)[O-])cc2)cs1)c1ccccc1F | -1.2 | -0.252
Cc1ccc(-n2cnc3cc(C(=O)NC4CCCC4)ccc32)cc1Cl | -3.42 | -0.921
COc1ccccc1N1CCN(C(=O)c2ccc(Cn3c(=S)[nH]c4cc5c(cc4c3=O)OCO5)cc2)CC1 | -5.34 | -1.42
CCC1CCCCN1C(=O)c1sc2ncn(Cc3ccccc3F)c(=O)c2c1C (configuration not stated) | -3.67 | -1.34
COc1ccc(-c2ccc3c(N)c(C(=O)NCc4ccc(C(F)(F)F)cc4)sc3n2)cc1 | -1.13 | -0.339
CCOC(=O)C1C(c2ccccc2)NC(=S)NC1(O)C(F)(F)F (configuration not stated) | -1.39 | -0.43
COc1ccc(C=c2sc3nc4cc(C)c(C)cc4n3c2=O)cc1Br | -0.475 | -0.246
CC(C(=O)NCCC1=CCCCC1)c1ccc([N+](=O)[O-])cc1 (configuration not stated) | -0.521 | -0.29
Cc1cccn2c(=O)c3cc(C(=O)N(CC(C)C)CC(C)C)sc3nc12 | -8.5 | -2.41
O=C(CSCc1ccccc1Cl)NCCc1ccc(Cl)cc1 | -1.86 | -0.502
c1cc2c(cc1Nc1nc(-c3ccc(C4CCCCC4)cc3)cs1)OCO2 | 0.134 | 0.0696
